Calls of active or inactive are those of the source. How the source made its calls: active means hit-call score of the fitted dose curve at least 0.9, where 1 is the maximum; inactive means score below 0.9.
Legend:
[1] = ATG_PPRE_CIS: Attagene CIS-FACTORIAL HepG2 Assay for human Peroxisome Proliferator-activated Response Element (PPRE) (AID 2282958); conditions: HepG2 PPRE cis-element reporter, Attagene transcription factor profiling; actives raise or lower the signal
Summary of the method: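 HepG2 cells are transiently transfected with multiplexed cis-promoter reporter units to report endogenous PPAR activity. After 24 h dosing, reporter mRNA is read by RT-PCR and capillary electrophoresis. Fitting is bidirectional against DMSO.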

[2] = ATG_RORE_CIS: Attagene CIS-FACTORIAL HepG2 Assay for human RAR-related Orphan Receptor Element (RORE) (AID 2282959); conditions: HepG2 Attagene cis-factorial RORE reporter, mRNA; actives raise or lower the signal
Summary of the method: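 HepG2 cells carrying transiently transfected cis-regulated reporter units; RORE-driven reporter mRNA quantified 24 h post-dosing by RT-PCR, 6-FAM primer extension, HpaI digestion and capillary electrophoresis. Bidirectional fit versus DMSO.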

[3] = ATG_Sox_CIS: Attagene CIS-FACTORIAL HepG2 Assay for human SRY-box transcription factor (SOX) (AID 2282960); conditions: HepG2 Attagene cis-factorial SOX reporter, mRNA; actives raise or lower the signal
Summary of the method: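 HepG2 cells transiently transfected with multiple cis-regulated reporter units, then dosed for 24 h. Reporter mRNA quantified by RT-PCR, fluorescent labelling, HpaI digestion and capillary electrophoresis; bidirectional fit versus DMSO.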

[4] = target: Transcription factor Sp1 (Homo sapiens) (UniProt P08047); assay: ATG_Sp1_CIS: Attagene CIS-FACTORIAL HepG2 Assay for human Specificity Protein 1 (Sp1) (AID 2282961); conditions: HepG2 Sp1 cis-reporter transcription, actives raise or lower the signal
Summary of the method: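 HepG2 cells transiently transfected with multiplexed cis-regulated reporter constructs, chemical exposure 24 h. Reporter mRNA quantified by RT-PCR with capillary electrophoresis; bidirectional fit relative to DMSO.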

[5] = ATG_SREBP_CIS: Attagene CIS-FACTORIAL HepG2 Assay for human Sterol Regulatory Element Binding (SREBP) (AID 2282962); conditions: HepG2 Attagene cis-factorial SREBP reporter, mRNA; actives raise or lower the signal
Summary of the method: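 HepG2 cells transiently transfected with multiplexed cis-element reporter units report endogenous transcription factor activity. After 24 h of chemical exposure, reporter mRNA was quantified by RT-PCR, 6-FAM labelling, HpaI digestion and capillary electrophoresis; bidirectional fits used DMSO as baseline.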

[6] = target: Signal transducer and activator of transcription 3 (Homo sapiens) (UniProt P40763); assay: ATG_STAT3_CIS: Attagene CIS-FACTORIAL HepG2 Assay for human Signal Transducer and Activator of Transcription 3 (STAT3) (AID 2282963); conditions: HepG2, Attagene cis-factorial STAT3 reporter transcription; actives raise or lower the signal
Summary of the method: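 Endogenous STAT3-responsive cis-element activity was read in transiently transfected HepG2 cells after 24 h treatment. Reporter transcripts were quantified via RT-PCR and capillary electrophoresis, with DMSO as negative control and bidirectional curve fitting.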

[7] = ATG_TA_CIS: Attagene CIS-FACTORIAL HepG2 Assay for human TA Basal Promoter (AID 2282964); conditions: HepG2 Attagene CIS-factorial TA basal promoter reporter; actives raise or lower the signal
Summary of the method: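 Transfected HepG2, 24 h compound exposure; RNA → RT-PCR → FAM primer extension → HpaI cut → CE fluorescence. Gain/loss-of-signal fitted against DMSO negative control. Background-control readout.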

[8] = ATG_TCF_b_cat_CIS: Attagene CIS-FACTORIAL HepG2 Assay for human T-Cell-Factor with beta-catenin (TCF/b-cat) (AID 2282965); conditions: HepG2 TCF/beta-catenin cis-reporter transcription, actives raise or lower the signal
Summary of the method: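 Endogenous TCF/LEF activity read as reporter transcript level via RT-PCR and capillary electrophoresis fluorescence in transfected HepG2, 24 h exposure; gain or loss of signal fitted against DMSO controls.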

[9] = ATG_TAL_CIS: Attagene CIS-FACTORIAL HepG2 Assay for human TAL Basal Promoter (AID 2282966); conditions: HepG2 Attagene cis-factorial TAL promoter reporter; actives raise or lower the signal;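 further: background control endpoint measuring basal TAL promoter reporter mRNA not a specific factor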
Summary of the method: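 In this cell-based multiplex, HepG2 liver cells bearing cis-promoter reporter constructs are dosed for 24 hours. Total RNA is reverse-transcribed and amplified, labelled fragments are sized by capillary electrophoresis, and signal changes are fitted bidirectionally versus DMSO.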

[10] = ATG_TGFb_CIS: Attagene CIS-FACTORIAL HepG2 Assay for human Transforming Growth Factor (TGF) (AID 2282967); conditions: HepG2 Attagene CIS TGFb reporter, mRNA transcription; actives raise or lower the signal
Summary of the method: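 Readout: fluorescently labeled reporter cDNA fragments resolved by capillary electrophoresis after RT-PCR. Transfected HepG2 cells dosed for 24 h; endogenous TF activity at TGFB1-linked cis element; gain or loss fitted relative to DMSO.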

Measured: AC50

Transcription factor Sp1 (Homo sapiens), sequence (P08047 whole entry, looked up): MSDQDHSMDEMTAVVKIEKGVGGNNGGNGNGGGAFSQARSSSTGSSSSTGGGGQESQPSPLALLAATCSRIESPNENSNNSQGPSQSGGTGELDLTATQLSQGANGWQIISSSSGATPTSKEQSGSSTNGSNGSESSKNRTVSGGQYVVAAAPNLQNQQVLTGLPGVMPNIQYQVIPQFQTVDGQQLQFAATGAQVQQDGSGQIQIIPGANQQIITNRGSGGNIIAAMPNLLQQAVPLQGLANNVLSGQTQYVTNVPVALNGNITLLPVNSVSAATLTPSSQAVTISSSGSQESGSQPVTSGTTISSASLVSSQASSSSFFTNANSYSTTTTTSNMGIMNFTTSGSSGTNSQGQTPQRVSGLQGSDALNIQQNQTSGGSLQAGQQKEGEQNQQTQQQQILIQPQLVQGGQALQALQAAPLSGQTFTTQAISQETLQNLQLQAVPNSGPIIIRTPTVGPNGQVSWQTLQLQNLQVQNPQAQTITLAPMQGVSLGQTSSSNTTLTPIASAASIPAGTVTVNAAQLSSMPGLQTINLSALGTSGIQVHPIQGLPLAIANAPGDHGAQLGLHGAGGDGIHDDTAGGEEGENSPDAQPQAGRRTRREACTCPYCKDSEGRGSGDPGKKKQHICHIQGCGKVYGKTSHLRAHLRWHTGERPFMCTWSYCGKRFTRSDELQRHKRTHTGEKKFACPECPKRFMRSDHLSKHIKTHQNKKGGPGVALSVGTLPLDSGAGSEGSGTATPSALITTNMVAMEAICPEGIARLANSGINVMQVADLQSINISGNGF
Signal transducer and activator of transcription 3 (Homo sapiens), sequence (P40763 whole entry, looked up): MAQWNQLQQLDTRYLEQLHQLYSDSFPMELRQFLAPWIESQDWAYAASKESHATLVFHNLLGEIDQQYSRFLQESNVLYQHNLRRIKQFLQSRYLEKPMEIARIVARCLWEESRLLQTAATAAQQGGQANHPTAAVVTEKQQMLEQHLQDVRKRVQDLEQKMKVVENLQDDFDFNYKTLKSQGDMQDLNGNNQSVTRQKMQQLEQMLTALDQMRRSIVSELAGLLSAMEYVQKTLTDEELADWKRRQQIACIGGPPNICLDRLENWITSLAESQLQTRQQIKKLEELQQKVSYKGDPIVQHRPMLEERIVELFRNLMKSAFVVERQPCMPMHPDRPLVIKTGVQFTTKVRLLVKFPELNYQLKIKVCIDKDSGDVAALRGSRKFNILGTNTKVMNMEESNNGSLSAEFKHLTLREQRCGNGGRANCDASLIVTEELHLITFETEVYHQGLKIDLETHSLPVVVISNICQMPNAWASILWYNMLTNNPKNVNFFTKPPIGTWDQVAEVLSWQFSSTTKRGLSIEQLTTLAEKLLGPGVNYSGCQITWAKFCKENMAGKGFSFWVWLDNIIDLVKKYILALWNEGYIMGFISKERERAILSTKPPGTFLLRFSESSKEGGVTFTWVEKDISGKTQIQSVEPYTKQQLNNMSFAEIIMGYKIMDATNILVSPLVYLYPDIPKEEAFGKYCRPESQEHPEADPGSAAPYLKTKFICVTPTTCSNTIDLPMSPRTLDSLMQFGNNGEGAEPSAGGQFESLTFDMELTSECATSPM

Cc1ccc(N=Nc2c(O)ccc3ccccc23)c(C)c1
inactive: all assays above

CCOC=O
not listed: [8]
inactive: all other assays above

CC1COCc2cc3c(cc21)C(C)(C)C(C)C3(C)C (stereo unspecified)
active: [2] 164 µM | [3] 73.2 µM | [4] 100 µM | [6] 176 µM | [7] 168 µM
inactive: [1] | [5] | [8] | [10]

CCCCCc1ccc(O)cc1
not listed: [9]
inactive: all other assays above

CCC(C)c1nccnc1OC (stereo unspecified)
not listed: [9]
inactive: all other assays above

FC(F)(F)C(F)(F)C(F)(F)C(F)(F)I
inactive: all assays above

CC(C)[C@@H]1CC[C@@H](C)C[C@H]1O
not listed: [9]
inactive: all other assays above

CCCCCCCCCCCCCCCCCC[N+](C)(C)Cc1ccccc1
active: [1] 79.8 µM | [3] 12.4 µM | [5] 13.2 µM | [6] 88.9 µM
inactive: all other assays above

NCc1cccc(CN)c1
not listed: [9]
inactive: all other assays above

Cn1sccc1=O
active: [3] 154 µM | [4] 153 µM | [5] 161 µM | [8] 92.9 µM
inactive: all other assays above

FCOC(C(F)(F)F)C(F)(F)F
not listed: [9]
inactive: all other assays above

CCC1CO1 (stereo unspecified)
inactive: all assays above

COC(=O)C(F)(F)C(F)(F)C(F)(F)F
not listed: [9]
inactive: all other assays above

O=C1c2ccc(O)c(O)c2C(=O)c2c(O)ccc(O)c21
not listed: [9]
inactive: all other assays above

Oc1ccc(Cc2ccccc2O)cc1
not listed: [9]
inactive: all other assays above

COC(=O)C(F)(F)C(F)(F)C(F)(F)C(F)(F)C(F)(F)F
inactive: all assays above

c1ccc2c(c1)CCC2
inactive: all assays above

O=C(O)CCC(F)(F)C(F)(F)C(F)(F)C(F)(F)C(F)(F)C(F)(F)F
not listed: [9]
inactive: all other assays above

O=C(C=C(O)C(F)(F)F)C(F)(F)F
not listed: [9]
inactive: all other assays above

CCCCC(CC)C(=O)OCCOCCOCCOCCOC(=O)C(CC)CCCC (stereo unspecified)
not listed: [9]
inactive: all other assays above

O=C1NS(=O)(=O)c2ccccc21
inactive: all assays above

CCCCCCc1ccc(N)cc1
active: [8] 5.73 µM
inactive: all other assays above

CC(C)C=O
not listed: [9]
inactive: all other assays above

Oc1c(Cl)ccc(Cl)c1Cl
active: [1] 40.4 µM
not listed: [8]
inactive: all other assays above

Cc1ccccc1C(OCCN(C)C)c1ccccc1 (stereo unspecified)
not listed: [5]
inactive: all other assays above

CC(=O)Nc1ccc(O)cc1
not listed: [5]
inactive: all other assays above

O=c1cc(-c2ccccc2)oc2ccc3ccccc3c12
not listed: [8]
inactive: all other assays above

O=C(F)C(F)(F)C(F)(F)C(F)(F)C(F)F
not listed: [8] | [9]
inactive: all other assays above

C=CC(=O)OCC(CO)(COCC(COC(=O)C=C)(COC(=O)C=C)COC(=O)C=C)COC(=O)C=C
active: [2] 2.71 µM | [3] 5.94 µM | [4] 3.37 µM | [8] 0.426 µM
not listed: [5]
inactive: all other assays above

CCc1ccccc1O
not listed: [8] | [9]
inactive: all other assays above

CC(C)(C)C1CCCCC1O (stereo unspecified)
not listed: [5]
inactive: all other assays above
